The values below come from ChEMBL document CHEMBL1961873, “Compounds: GSK PKIS; Assays: Nanosyn kinase panel” (2012).

Experiment [1] concerns the target Sphingosine kinase 1 (Homo sapiens) (UniProt Q9NYA1). The note with it: at 1 µM.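 Further: mean SPHK1 inhibition value reported from the GSK PKIS kinase panel screen.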
For experiment [2], the target named is T1, Sphingosine kinase 2 (Homo sapiens) (UniProt Q9NRA0).
T1 sequence (whole entry): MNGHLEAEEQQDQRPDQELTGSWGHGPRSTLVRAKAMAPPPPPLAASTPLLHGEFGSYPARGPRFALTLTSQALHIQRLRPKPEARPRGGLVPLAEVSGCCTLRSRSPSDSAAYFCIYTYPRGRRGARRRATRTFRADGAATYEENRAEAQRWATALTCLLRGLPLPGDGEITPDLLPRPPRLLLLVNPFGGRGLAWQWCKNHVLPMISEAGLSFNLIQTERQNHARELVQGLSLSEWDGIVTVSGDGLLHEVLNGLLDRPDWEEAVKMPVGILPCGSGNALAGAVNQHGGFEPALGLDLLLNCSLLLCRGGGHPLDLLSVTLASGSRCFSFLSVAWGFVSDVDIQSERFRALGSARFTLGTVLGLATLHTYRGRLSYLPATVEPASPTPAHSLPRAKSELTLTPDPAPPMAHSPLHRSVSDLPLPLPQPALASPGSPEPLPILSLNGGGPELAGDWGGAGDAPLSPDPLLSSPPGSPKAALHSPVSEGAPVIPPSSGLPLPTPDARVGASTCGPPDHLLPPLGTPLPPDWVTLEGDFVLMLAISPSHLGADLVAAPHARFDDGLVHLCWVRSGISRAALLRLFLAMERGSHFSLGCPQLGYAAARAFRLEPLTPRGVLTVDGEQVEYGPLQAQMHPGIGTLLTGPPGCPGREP
The note with it: at 0.1 µM.

For experiment [3], the target named is T1, Sphingosine kinase 2 (Homo sapiens). The note with it: at 1 µM.
The target of experiment [4] is Casein kinase II subunit alpha (Homo sapiens) (UniProt P68400). The note with it: at 0.1 µM.
Chain of Casein kinase II subunit alpha (Homo sapiens) (P68400 whole entry, looked up): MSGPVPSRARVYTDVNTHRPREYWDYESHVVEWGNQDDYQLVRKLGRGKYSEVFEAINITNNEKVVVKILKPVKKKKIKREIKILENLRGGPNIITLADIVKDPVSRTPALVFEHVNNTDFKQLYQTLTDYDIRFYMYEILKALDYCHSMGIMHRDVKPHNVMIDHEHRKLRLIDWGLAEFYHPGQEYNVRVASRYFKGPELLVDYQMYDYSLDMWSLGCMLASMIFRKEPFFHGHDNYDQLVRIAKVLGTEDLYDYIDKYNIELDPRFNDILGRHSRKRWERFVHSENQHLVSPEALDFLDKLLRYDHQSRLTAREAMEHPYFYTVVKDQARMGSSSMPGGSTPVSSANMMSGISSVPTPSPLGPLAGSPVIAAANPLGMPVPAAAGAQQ
Experiment [5] shares this target. The note with it: at 1 µM.
Experiment [6] has as its target T2, Inhibitor of nuclear factor kappa-B kinase subunit alpha (Homo sapiens) (UniProt O15111).
T2 sequence (whole entry): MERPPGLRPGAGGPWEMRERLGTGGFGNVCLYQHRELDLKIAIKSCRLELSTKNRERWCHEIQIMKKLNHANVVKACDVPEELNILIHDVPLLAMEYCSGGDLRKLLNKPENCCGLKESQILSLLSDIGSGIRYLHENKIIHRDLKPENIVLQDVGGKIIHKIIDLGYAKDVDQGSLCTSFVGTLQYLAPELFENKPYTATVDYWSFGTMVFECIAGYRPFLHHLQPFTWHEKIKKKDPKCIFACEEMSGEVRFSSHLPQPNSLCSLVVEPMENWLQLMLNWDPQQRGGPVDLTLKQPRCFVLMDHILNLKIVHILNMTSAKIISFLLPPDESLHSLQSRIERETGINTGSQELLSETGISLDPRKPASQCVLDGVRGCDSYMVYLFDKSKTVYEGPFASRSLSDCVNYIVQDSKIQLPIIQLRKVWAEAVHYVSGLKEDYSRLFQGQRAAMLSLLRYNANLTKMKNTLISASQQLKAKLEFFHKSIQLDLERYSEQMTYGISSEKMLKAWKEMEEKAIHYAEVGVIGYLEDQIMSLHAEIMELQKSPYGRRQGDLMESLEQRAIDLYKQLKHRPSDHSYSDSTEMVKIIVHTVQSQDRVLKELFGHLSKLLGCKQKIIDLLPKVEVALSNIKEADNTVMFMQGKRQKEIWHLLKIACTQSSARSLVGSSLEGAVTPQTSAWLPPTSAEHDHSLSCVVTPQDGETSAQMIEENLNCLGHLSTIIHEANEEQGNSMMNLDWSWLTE
The note with it: at 0.1 µM.

The target in experiment [7] is T2, Inhibitor of nuclear factor kappa-B kinase subunit alpha (Homo sapiens). The note with it: at 1 µM.
Experiment [8] concerns the target T3, Inhibitor of nuclear factor kappa-B kinase subunit beta (Homo sapiens) (UniProt O14920).
T3 sequence (whole entry): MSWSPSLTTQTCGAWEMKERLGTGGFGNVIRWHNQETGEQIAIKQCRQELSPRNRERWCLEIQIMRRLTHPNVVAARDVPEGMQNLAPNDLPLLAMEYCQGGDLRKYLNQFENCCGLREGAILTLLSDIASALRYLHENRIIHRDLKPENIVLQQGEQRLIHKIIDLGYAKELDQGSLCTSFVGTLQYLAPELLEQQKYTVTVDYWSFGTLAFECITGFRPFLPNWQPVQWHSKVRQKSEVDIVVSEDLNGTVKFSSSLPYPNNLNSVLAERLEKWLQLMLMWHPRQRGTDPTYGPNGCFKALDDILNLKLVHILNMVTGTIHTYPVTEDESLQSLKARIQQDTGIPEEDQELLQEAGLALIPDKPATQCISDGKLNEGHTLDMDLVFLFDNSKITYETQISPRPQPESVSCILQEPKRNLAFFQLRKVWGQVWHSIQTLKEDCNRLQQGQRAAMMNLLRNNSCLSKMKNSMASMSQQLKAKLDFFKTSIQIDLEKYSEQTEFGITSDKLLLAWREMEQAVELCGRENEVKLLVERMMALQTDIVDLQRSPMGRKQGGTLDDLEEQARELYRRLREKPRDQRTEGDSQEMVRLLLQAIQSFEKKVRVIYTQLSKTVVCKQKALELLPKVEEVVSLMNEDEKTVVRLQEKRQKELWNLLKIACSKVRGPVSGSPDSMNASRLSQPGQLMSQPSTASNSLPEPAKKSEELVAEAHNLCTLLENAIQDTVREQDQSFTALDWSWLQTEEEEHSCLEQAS
The note with it: at 0.1 µM.

Experiment [9] addresses T3, Inhibitor of nuclear factor kappa-B kinase subunit beta (Homo sapiens). The note with it: at 1 µM.
Experiment [10] concerns the target T4, Inhibitor of nuclear factor kappa-B kinase subunit epsilon (Homo sapiens) (UniProt Q14164).
T4 sequence (whole entry): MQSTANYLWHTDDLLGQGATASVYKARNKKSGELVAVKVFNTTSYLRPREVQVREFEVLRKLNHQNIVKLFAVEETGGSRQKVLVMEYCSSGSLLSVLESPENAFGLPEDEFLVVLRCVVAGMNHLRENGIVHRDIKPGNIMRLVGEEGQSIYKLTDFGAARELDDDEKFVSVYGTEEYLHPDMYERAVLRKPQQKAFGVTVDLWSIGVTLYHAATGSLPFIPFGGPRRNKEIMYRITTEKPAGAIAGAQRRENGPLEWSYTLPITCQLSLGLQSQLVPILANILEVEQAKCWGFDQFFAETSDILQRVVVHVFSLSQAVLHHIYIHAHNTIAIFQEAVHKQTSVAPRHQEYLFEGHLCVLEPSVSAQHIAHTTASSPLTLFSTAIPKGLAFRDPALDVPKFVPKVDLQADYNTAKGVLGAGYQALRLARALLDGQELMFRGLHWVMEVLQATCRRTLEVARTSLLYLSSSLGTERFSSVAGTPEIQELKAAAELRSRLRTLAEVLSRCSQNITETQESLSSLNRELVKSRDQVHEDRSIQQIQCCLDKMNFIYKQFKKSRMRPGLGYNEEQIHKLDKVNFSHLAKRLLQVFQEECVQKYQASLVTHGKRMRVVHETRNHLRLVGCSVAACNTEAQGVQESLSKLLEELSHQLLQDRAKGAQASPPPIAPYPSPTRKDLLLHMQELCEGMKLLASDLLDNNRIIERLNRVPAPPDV
The note with it: at 0.1 µM.

In experiment [11] the target is T4, Inhibitor of nuclear factor kappa-B kinase subunit epsilon (Homo sapiens). The note with it: at 1 µM.
The target in experiment [12] is T5, Serine/threonine-protein kinase Nek1 (Homo sapiens) (UniProt Q96PY6).
T5 sequence (whole entry): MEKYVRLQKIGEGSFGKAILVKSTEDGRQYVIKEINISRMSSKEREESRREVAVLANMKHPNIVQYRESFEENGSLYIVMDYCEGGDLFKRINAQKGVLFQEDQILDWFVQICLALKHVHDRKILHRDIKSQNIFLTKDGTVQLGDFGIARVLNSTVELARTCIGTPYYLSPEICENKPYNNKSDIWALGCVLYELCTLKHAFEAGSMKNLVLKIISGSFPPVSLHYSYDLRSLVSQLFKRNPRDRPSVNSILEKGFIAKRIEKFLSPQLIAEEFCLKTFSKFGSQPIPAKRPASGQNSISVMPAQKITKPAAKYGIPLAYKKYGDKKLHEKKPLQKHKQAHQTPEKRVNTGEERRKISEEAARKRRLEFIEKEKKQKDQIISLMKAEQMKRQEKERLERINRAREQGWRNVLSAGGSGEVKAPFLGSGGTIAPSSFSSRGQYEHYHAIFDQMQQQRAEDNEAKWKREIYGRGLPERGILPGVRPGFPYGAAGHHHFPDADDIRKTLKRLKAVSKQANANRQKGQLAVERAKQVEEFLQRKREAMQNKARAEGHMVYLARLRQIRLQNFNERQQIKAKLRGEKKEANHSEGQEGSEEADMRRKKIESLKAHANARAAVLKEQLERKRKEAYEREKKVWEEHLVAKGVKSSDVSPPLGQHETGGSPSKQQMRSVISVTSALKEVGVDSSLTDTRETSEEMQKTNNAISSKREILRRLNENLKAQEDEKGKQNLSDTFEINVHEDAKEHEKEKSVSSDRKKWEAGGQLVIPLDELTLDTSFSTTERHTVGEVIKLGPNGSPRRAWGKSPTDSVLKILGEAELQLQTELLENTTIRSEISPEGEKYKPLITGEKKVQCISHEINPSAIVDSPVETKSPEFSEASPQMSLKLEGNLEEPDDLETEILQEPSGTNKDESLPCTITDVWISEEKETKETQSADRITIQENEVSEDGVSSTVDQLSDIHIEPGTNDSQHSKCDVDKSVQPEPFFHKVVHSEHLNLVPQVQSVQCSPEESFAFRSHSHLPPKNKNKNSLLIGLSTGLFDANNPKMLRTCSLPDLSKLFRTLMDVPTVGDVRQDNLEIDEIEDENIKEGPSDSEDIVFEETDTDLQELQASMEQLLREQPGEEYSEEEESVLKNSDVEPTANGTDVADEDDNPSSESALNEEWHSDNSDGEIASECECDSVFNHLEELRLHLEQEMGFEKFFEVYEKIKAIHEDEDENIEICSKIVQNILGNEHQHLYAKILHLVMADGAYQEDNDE
The note with it: at 0.1 µM.

The target in experiment [13] is T5, Serine/threonine-protein kinase Nek1 (Homo sapiens). The note with it: at 1 µM.
The target of experiment [14] is T6, Serine/threonine-protein kinase Nek2 (Homo sapiens) (UniProt P51955).
T6 sequence (whole entry): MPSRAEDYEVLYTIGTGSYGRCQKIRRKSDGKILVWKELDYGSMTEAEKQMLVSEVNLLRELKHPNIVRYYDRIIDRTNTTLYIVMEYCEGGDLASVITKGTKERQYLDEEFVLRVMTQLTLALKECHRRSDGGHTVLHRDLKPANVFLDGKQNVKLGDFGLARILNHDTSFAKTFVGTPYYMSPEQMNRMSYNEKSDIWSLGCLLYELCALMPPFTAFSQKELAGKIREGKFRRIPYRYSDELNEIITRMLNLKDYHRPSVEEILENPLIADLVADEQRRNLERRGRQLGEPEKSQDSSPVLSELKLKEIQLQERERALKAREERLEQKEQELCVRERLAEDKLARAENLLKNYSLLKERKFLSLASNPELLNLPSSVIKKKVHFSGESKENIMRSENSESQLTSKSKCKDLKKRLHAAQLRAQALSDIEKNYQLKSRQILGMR
The note with it: at 0.1 µM.

The target of experiment [15] is T6, Serine/threonine-protein kinase Nek2 (Homo sapiens). The note with it: at 1 µM.
Experiment [16] has as its target Serine/threonine-protein kinase Nek6 (Homo sapiens) (UniProt Q9HC98). The note with it: at 0.1 µM.
For experiment [17] the target is unchanged. The note with it: at 1 µM.
The target of experiment [18] is Serine/threonine-protein kinase Nek7 (Homo sapiens) (UniProt Q8TDX7). The note with it: at 0.1 µM.
Chain of Serine/threonine-protein kinase Nek7 (Homo sapiens) (Q8TDX7 whole entry, looked up): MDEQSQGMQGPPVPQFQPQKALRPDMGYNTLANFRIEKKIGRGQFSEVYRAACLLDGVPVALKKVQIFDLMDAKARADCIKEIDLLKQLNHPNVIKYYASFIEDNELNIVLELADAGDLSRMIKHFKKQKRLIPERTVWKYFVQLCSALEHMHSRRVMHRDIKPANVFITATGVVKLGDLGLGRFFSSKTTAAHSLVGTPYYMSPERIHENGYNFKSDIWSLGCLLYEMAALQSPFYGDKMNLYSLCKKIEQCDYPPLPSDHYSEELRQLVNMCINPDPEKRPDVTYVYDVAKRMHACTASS
Experiment [19] has the same target. The note with it: at 1 µM.
Experiment [20] deals with T7, Serine/threonine-protein kinase Nek9 (Homo sapiens) (UniProt Q8TD19).
T7 sequence (whole entry): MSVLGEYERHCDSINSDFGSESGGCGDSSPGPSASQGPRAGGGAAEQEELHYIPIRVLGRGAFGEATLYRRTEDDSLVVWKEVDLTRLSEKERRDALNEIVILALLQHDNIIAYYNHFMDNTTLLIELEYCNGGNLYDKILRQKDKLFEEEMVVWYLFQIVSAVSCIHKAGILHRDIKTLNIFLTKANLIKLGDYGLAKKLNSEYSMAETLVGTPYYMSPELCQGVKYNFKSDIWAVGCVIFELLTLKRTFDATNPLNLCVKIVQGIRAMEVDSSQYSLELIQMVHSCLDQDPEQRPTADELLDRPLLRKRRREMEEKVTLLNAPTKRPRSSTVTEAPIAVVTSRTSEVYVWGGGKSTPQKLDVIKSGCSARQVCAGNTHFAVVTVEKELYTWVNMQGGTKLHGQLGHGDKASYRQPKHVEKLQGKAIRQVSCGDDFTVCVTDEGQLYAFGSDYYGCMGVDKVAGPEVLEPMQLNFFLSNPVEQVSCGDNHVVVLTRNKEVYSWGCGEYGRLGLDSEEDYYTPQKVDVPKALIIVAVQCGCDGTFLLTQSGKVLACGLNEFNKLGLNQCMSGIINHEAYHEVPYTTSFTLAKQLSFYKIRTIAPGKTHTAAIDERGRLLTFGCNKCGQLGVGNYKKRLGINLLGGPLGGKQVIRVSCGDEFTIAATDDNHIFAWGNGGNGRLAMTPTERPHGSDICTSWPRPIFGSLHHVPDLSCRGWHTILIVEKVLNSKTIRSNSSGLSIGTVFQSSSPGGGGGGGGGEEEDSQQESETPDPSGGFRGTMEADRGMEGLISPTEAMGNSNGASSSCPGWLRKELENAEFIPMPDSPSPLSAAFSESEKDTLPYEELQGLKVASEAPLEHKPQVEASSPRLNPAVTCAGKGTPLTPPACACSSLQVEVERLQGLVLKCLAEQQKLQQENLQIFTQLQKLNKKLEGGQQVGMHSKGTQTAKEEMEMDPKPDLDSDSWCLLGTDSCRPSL
The note with it: at 0.1 µM.

Structures are written as SMILES.

Chain of Serine/threonine-protein kinase Nek6 (Homo sapiens) (Q9HC98 whole entry): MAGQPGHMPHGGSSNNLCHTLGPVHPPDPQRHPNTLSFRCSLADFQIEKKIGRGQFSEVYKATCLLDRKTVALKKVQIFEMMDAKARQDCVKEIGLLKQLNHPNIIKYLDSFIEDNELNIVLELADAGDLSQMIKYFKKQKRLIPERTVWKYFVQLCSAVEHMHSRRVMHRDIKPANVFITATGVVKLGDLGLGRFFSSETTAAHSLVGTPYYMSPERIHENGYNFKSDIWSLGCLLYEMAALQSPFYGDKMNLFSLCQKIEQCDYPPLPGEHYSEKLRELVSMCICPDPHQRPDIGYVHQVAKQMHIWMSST
Chain of Sphingosine kinase 1 (Homo sapiens) (Q9NYA1 whole entry): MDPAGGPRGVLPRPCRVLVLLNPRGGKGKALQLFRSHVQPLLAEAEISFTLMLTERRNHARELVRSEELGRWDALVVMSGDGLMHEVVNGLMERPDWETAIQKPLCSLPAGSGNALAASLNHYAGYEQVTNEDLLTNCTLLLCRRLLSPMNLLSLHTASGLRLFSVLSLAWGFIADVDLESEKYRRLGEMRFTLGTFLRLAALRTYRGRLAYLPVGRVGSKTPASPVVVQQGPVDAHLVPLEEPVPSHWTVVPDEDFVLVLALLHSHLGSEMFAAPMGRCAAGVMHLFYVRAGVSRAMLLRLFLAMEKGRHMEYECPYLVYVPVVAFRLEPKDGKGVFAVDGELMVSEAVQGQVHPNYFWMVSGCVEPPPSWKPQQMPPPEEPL

As to `COc1ccc2[nH]c3c4[nH]c5ccc(OC)cc5c4c4c(c3c2c1)C(=O)NC4=O`, the inhibition in experiment [1] was -1.68%; in experiment [2], -2.46%; in [3] it was -0.32%; in experiment [4] it was 6.4%; in experiment [5], 15.9%; in experiment [6] it was 5.28%. Also, the inhibition in experiment [7] is 6.84%; in experiment [8], 3.54%; in experiment [9], 4.71%; in experiment [10], 13.5%; in experiment [11] it was 36.3%; in [12] it was 0.76%. Moreover, the inhibition in [13] turned out to be 1.99%; in experiment [14], 4.36%; in experiment [15] it was 5.74%; in experiment [16], 5.36%; in [17], 5.14%; in [18], 3.71%. The inhibition in experiment [19] stood at 5.28%; in [20] it was 2.96%.

As usually defined, the inhibition is the change of the read-out against control, counted positive when it falls.
